PubChem BioAssay

Assay: small-molecule binders of probe aNOTCH3, primary screen, biochemical, small-molecule microarray, 635/667 nm fluorescence (AID 1120);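 note: probe is a biotin-tagged antibody raised against NOTCH3 rather than NOTCH3 protein; score merges spot fluorescence near 667 nm with spot signal to noise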
Settings: higher = more signal
Compound `O=C1C2C=CC(C(O)c3cc(C(F)(F)F)cc(C(F)(F)F)c3)N(Nc3ccc([N+](=O)[O-])cc3)C2C(=O)N1c1ccccc1` (configuration not stated) has a composite z-score of 0.37.
For `COCCOC(=O)N1C(=O)[C@@]2(c3cc(C#CC4(O)CCCCCC4)ccc31)[C@H](C(=O)N1CCCCCCC1)[C@H]1C(=O)O[C@H](c3ccccc3)[C@H](c3ccccc3)N1[C@@H]2c1ccc(OCCO)cc1`, the composite z-score was 1.73.
Work on `CC(C)CNC(=O)[C@@H]1c2ccccc2C(=O)N(Cc2cc(F)cc(C(F)(F)F)c2)[C@H]1c1ccc(CO)cc1` yielded a composite z-score of 0.0628.
Work on `CCOC(=O)[C@H]1C/C=C/C[C@H](C(=O)OCC)C(=O)O[C@H]2[C@@H](OC)O[C@H](CO)[C@@H](OC(=O)CCc3ccccc3)[C@@H]2OC1=O` yielded a composite z-score of 0.996.
`C=CC[C@@]1(C(=O)O)N=C(c2ccc(OCCCO)cc2)O[C@@H]1c1ccccc1` showed a composite z-score of -0.293.
`CCOC(=O)[C@@H]1[C@@H]2C(=O)N(CC)C(=O)[C@@H]2C[C@@H]1Sc1ccccc1` showed a composite z-score of 0.191.
With `CC(C)CN1C(=O)[C@@]2(c3ccc([N+](=O)[O-])cc3)CC(=O)N(CC34CC5CC(CC(C5)C3)C4)[C@@H]2c2ccc(CO)cc21` the composite z-score was -0.0016.
`C=CC[C@@]1(C(=O)N2CCCCC2)N=C(c2ccc(OCCCO)cc2)O[C@@H]1c1ccccc1` gave a composite z-score of 0.284.
With `C=CCOC(=O)[C@H]1[C@@H]2C(=O)O[C@@H](c3ccccc3)[C@@H](c3ccccc3)N2[C@@H](c2ccc(OCCOC(=O)[C@H]3C[C@H]4C(=O)N[C@@H](Cc5ccccc5)C(=O)N4[C@H]3c3ccc(O)cc3)cc2)[C@]12C(=O)Nc1ccc(I)cc12` the composite z-score was 0.189.
Compound `C=CC[C@@]12N=C(c3ccc(OCCCO)cc3)O[C@@H]1c1ccccc1N(CCS(=O)(=O)c1ccccc1)C2=O` has a composite z-score of 0.0692.
`CC(C)N1CC=CC23O[C@@H]4C=CCCOC(=O)C4[C@H]2C(=O)N(CCO)[C@@H]3C1=O` (some centres not stated) gave a composite z-score of -0.305.
With `CCOC(=O)C[C@H]1[C@H](OC(=O)c2ccc(-c3ccccc3)cc2)[C@@H](NC(=O)C2CCCCC2)c2cc(OCCCO)ccc2N1C(=O)c1ccccc1` the composite z-score was 0.172.
With `C=CCN1Cc2ccccc2C[C@@]2(N=C(c3ccc(OCCCO)cc3)O[C@H]2c2ccccc2)C1=O` the composite z-score was 0.106.
For `O=C1O[C@H](c2ccccc2)[C@H](c2ccccc2)N2[C@H]1[C@@H](C(=O)O)[C@]1(C(=O)Nc3ccccc31)[C@H]2c1ccc(O)cc1`, the composite z-score was -0.135.
`CN(C)CCCNC(=O)[C@@]1(C)c2ccccc2C(=O)N(Cc2cc(C(F)(F)F)cc(C(F)(F)F)c2)[C@H]1c1ccc(CO)cc1` showed a composite z-score of -0.0984.
Work on `CCOC(=O)C[C@H]1[C@H](OC(=O)c2ccc(C(=O)c3ccccc3)cc2)[C@@H](NC(=O)c2ccc3ccccc3c2)c2cc(OCCCO)ccc2N1C(=O)c1ccccc1` yielded a composite z-score of 0.0893.
Work on `Cc1c(NC(=O)/C(C#N)=C/C=C/c2ccccc2[N+](=O)[O-])c(=O)n(-c2ccccc2)n1C` yielded a composite z-score of -0.0903.
With `C=CC[C@]12N=C(c3ccc(OCCCO)cc3)O[C@H]1c1ccccc1N(C)C2=O` the composite z-score was 0.336.
`CC(C)CCC[C@@H](C)[C@H]1CC[C@@]2(C)C3=C(CC[C@]12C)[C@@]1(C)CC[C@H](OC(=O)c2ccc(Br)cc2)C(C)(C)C1CC3` (some centres not stated) showed a composite z-score of 0.173.
`Cc1ccc(F)cc1S(=O)(=O)N[C@@H]1CCN(Cc2ccc(Oc3ccccc3)cc2)C1` showed a composite z-score of 0.154.
In the case of `COC(=O)[C@H](Cc1ccccc1)N1CC(/C=C/C2CC2)=C[C@@H]1[C@@H](O)Cc1ccccc1`, the composite z-score is reported as 0.126.
For `CCN(CC)c1ccc(N2CC=CC34O[C@@H]5/C=C\CCC(C)OC(=O)C5[C@H]3C(=O)N(CCO)[C@@H]4C2=O)cc1` (some centres not stated), the composite z-score was -0.152.
`Cc1ccc(S[C@]2(C(=O)NC3CC3)CC(=O)N(Cc3ccccc3Cl)[C@@H]2c2ccc(CO)cc2I)cc1` gave a composite z-score of -0.0967.
`C[C@]1(C(=O)NCCN2CCOCC2)c2ccccc2C(=O)N(Cc2ccc(OC(F)(F)F)cc2)[C@H]1c1ccc(CO)cc1` gave a composite z-score of -0.154.
For `C[C@H]1C2=C3C(CC[C@H]4C(OCc5ccc(F)cc5C(F)(F)F)OC[C@](C)([C@@H]34)N(C(=O)OC(C)(C)C)C2)C2COC(=O)OCC21` (some centres not stated), the composite z-score was 0.242.
Compound `COCCOC(=O)N1C(=O)[C@@]2(c3cc(C#CCNC(N)=O)ccc31)[C@H](C(=O)N1CCCCCCC1)[C@H]1C(=O)O[C@H](c3ccccc3)[C@H](c3ccccc3)N1[C@@H]2c1ccc(O)cc1` has a composite z-score of 0.239.
Work on `Cc1ccc(C(C)CC(O)C2C=CC3C(=O)N(c4ccccc4)C(=O)C3N2Nc2ccc(C(C)C)cc2)o1` (configuration not stated) yielded a composite z-score of 0.126.
